The record followed here is article PMC7862700, “An all-to-all approach to the identification of sequence-specific readers for epigenetic DNA modifications on cytosine”.

What all share (assay): DAPPL (digital affinity profiling via proximity ligation, sequencing); 10 mM Tris-HCl pH 7.5, 50 mM NaCl, 1 mM DTT, 4% glycerol, room temperature, 30 min; GST-TFs on glutathione beads, 16-mer random dsDNA library, 0.1% formaldehyde crosslink after washing; high values mean tight binding
One test addresses T1, FEV (Homo sapiens, UniProt Q99581 1-238).
T1 sequence: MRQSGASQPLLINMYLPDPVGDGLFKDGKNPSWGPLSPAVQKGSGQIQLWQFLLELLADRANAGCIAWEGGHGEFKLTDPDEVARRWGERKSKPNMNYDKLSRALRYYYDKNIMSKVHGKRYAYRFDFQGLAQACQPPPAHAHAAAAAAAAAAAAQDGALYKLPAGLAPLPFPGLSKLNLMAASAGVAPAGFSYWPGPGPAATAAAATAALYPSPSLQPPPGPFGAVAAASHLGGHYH
The note with it: protein: recombinant; tags: N-terminal GST; dsDNA, one strand shown. The method, boiled down:
(§1)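 In yeast, human transcription factors were expressed with a GST fusion, then pulled down on glutathione beads and given DNA barcodes. Pooled with a tag-only sample, they were exposed to 200 nmole of a 16-mer random double-stranded DNA library (Tris/NaCl/DTT/glycerol buffer, room temperature, 30 min), washed, crosslinked with 0.1% formaldehyde, proximity-ligated using BsaI/T4 ligase for 1 h at 37 °C, PCR-amplified and read on an Illumina NextSeq500. Each hexamer's frequency of reads for a factor, divided by the matching frequency for the tag-only sample, gives the binding signal.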

The next test deals with ETV5 (Homo sapiens, UniProt P41161 1-510). The note with it: protein: recombinant; tags: N-terminal GST; dsDNA, one strand shown. The method, boiled down: as §1
Chain of ETV5 (P41161 whole entry): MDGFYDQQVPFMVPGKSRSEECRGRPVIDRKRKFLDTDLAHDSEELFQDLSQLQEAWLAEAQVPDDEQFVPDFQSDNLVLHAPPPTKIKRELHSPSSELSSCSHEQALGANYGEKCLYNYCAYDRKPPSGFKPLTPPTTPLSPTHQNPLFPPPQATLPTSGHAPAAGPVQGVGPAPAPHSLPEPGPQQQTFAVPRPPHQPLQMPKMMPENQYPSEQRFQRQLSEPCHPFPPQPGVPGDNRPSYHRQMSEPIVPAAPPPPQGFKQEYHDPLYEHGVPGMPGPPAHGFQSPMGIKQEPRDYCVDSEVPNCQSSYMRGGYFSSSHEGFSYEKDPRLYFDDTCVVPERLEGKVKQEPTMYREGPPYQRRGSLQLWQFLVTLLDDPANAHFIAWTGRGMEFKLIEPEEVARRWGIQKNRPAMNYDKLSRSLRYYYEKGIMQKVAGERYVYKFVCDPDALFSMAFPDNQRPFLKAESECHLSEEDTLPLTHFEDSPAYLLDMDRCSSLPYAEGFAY
In a further test the target is HSF1 (Homo sapiens, UniProt Q00613 1-529). The note with it: protein: recombinant; tags: N-terminal GST; chain copies: 3; dsDNA, one strand shown. The method, boiled down: as §1
Chain of HSF1 (Q00613 whole entry): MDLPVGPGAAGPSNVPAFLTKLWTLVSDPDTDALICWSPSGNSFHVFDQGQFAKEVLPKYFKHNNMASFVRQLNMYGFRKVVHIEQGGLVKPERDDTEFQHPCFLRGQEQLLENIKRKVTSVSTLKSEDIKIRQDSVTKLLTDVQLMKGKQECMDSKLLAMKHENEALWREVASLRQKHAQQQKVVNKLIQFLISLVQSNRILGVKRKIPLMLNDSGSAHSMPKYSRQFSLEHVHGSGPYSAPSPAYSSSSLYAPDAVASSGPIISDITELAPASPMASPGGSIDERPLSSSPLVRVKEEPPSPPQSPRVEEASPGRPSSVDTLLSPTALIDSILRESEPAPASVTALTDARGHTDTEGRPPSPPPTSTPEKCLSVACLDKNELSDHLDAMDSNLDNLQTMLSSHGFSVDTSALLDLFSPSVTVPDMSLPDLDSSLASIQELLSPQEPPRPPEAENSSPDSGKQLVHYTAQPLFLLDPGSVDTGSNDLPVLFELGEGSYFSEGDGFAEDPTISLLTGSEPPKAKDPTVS
In a further test the target is T2, SPIC (Homo sapiens, UniProt Q8N5J4 1-248).
T2 sequence: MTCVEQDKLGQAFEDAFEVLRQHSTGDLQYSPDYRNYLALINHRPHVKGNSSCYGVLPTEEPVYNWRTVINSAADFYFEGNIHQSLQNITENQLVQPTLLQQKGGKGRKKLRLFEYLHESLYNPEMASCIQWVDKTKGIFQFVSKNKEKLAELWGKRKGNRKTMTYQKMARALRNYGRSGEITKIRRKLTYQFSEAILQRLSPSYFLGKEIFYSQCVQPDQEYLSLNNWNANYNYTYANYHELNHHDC
The note with it: protein: recombinant; tags: N-terminal GST; dsDNA, one strand shown. The procedure, abridged: as §1

For the next test, the target named is ELF4 (Homo sapiens, UniProt Q99607 1-663). The note with it: protein: recombinant; tags: N-terminal GST; dsDNA, one strand shown. The method, boiled down:
as §1

The target of a further test is T3, ELK4 (Homo sapiens, UniProt P28324-2 1-405).
T3 sequence: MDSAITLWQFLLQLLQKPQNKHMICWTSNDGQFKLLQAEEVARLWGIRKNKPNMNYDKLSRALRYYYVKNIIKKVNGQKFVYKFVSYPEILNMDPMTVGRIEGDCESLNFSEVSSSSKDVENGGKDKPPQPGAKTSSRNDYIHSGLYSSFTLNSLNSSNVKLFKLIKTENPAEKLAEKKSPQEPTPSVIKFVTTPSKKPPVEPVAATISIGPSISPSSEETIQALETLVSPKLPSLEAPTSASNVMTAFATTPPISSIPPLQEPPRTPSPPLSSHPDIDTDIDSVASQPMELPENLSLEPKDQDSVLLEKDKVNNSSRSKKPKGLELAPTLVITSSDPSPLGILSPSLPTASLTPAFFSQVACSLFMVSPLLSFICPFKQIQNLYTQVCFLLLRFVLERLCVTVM
The note with it: protein: recombinant; tags: N-terminal GST; dsDNA, one strand shown. The procedure, abridged:
as §1

Another test concerns the target T4, ETV2 (Homo sapiens, UniProt O00321 1-342).
T4 sequence: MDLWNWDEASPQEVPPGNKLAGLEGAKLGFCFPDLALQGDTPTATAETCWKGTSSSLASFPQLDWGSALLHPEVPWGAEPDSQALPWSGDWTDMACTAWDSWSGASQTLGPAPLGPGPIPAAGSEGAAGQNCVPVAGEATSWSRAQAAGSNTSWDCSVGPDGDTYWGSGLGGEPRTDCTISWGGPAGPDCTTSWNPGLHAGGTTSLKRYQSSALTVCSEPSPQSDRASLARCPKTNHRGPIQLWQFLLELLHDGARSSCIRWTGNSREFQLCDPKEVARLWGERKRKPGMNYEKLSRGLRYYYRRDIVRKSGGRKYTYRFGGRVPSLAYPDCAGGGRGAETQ
The note with it: protein: recombinant; tags: N-terminal GST; dsDNA, one strand shown. The method, boiled down:
as §1

The target of a further test is T5, ELF3 (Homo sapiens, UniProt P78545 1-371).
T5 sequence: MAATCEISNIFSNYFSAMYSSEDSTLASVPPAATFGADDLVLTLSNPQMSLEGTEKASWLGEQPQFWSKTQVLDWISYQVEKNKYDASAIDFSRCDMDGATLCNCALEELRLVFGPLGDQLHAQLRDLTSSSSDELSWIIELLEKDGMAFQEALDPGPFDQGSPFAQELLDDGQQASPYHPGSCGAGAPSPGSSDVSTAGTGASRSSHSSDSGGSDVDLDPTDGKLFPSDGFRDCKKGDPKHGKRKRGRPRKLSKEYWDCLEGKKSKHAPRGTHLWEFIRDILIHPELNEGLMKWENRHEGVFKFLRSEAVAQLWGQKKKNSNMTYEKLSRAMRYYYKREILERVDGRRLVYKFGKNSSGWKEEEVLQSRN
The note with it: protein: recombinant; tags: N-terminal GST; dsDNA, one strand shown. The procedure, abridged: as §1

The next test has as its target CRX (Homo sapiens, UniProt O43186 1-299). The note with it: protein: recombinant; tags: N-terminal GST; dsDNA, one strand shown. The method, boiled down: as §1
For another test, the target named is ETV1 (Homo sapiens, UniProt P50549 1-477). The note with it: protein: recombinant; tags: N-terminal GST; dsDNA, one strand shown. The procedure, abridged: as §1
Chain of ETV1 (P50549 whole entry): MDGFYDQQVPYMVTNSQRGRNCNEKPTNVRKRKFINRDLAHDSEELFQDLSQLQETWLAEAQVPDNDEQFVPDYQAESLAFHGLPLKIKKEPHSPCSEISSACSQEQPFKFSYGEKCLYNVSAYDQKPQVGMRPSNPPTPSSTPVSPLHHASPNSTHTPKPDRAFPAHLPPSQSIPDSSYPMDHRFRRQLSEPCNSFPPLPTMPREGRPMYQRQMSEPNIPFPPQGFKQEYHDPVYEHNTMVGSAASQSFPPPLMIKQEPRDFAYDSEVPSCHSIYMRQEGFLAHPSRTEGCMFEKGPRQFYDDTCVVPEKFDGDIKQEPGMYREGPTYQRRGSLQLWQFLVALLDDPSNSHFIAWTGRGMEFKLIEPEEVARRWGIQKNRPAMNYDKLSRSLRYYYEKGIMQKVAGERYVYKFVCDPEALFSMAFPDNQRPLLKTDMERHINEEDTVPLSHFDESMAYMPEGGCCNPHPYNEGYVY
The target in the next test is T6, ERF (Homo sapiens, UniProt P50548 1-548).
T6 sequence: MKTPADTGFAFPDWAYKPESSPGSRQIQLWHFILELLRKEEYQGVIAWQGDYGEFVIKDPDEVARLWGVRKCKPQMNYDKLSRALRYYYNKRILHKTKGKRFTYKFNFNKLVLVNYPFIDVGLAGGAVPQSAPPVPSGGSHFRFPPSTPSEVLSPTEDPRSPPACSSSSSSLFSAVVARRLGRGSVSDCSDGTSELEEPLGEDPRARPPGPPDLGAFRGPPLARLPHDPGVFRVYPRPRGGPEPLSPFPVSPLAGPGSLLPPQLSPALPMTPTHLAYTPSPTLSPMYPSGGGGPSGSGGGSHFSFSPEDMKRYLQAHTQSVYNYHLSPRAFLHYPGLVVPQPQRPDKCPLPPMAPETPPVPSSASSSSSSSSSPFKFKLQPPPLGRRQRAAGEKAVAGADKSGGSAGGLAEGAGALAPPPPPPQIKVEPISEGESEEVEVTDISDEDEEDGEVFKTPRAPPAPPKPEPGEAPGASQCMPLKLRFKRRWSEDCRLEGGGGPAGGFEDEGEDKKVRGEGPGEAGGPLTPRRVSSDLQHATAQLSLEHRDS
The note with it: protein: recombinant; tags: N-terminal GST; dsDNA, one strand shown. The procedure, abridged:
as §1

The target of a further test is T7, ETV3L (Homo sapiens, UniProt Q6ZN32 1-361).
T7 sequence: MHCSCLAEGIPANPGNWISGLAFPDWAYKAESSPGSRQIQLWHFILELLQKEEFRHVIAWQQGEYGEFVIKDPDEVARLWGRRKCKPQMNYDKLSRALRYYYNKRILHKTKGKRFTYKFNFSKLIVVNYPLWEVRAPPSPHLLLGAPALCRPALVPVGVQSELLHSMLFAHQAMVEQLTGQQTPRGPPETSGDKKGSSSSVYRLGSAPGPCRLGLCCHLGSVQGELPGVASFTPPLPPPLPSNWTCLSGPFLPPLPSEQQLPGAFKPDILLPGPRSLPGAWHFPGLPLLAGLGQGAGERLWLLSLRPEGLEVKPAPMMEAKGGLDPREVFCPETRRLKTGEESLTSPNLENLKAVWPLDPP
The note with it: protein: recombinant; tags: N-terminal GST; dsDNA, one strand shown. The method, boiled down:
as §1

For another test, the target named is T8, ETS2 (Homo sapiens, UniProt P15036 1-469).
T8 sequence: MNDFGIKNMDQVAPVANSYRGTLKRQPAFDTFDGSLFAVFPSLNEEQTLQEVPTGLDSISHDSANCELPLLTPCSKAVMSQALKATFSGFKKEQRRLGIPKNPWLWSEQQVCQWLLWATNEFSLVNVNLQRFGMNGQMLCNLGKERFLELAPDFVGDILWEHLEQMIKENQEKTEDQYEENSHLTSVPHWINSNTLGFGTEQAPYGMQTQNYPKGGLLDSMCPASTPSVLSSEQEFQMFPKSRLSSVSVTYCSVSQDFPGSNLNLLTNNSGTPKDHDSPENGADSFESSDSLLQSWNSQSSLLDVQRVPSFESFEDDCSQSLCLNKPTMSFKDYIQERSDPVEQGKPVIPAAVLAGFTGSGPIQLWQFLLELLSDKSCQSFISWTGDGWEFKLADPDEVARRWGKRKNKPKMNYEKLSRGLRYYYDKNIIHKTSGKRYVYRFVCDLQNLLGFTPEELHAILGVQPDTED
The note with it: protein: recombinant; tags: N-terminal GST; dsDNA, one strand shown. The procedure, abridged: as §1

A further test concerns the target T9, SPDEF (Homo sapiens, UniProt O95238 1-335).
T9 sequence: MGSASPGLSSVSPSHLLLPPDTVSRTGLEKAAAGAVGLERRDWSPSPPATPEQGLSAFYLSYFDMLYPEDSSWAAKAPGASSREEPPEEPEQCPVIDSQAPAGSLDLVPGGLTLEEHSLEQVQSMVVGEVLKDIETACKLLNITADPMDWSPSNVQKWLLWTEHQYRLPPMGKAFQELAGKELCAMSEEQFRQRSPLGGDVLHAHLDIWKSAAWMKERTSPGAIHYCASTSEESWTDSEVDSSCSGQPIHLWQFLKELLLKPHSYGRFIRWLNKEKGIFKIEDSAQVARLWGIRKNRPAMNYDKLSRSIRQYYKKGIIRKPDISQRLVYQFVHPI
The note with it: protein: recombinant; tags: N-terminal GST; dsDNA, one strand shown. The method, boiled down:
as §1

In the next test the target is T10, ETV7 (Homo sapiens, UniProt Q9Y603 1-341).
T10 sequence: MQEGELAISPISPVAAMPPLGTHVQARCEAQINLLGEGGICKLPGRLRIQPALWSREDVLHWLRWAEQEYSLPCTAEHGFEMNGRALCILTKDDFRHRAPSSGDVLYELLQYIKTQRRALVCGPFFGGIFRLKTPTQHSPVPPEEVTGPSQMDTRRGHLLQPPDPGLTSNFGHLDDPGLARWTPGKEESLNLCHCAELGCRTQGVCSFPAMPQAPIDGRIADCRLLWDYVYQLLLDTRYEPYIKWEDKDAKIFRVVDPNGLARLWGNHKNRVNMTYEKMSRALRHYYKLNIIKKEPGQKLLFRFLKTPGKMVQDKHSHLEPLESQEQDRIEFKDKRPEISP
The note with it: protein: recombinant; tags: N-terminal GST; dsDNA, one strand shown. The procedure, abridged:
as §1

The target of a further test is T11, ELF5 (Homo sapiens, UniProt Q9UKW6-2 1-255).
T11 sequence: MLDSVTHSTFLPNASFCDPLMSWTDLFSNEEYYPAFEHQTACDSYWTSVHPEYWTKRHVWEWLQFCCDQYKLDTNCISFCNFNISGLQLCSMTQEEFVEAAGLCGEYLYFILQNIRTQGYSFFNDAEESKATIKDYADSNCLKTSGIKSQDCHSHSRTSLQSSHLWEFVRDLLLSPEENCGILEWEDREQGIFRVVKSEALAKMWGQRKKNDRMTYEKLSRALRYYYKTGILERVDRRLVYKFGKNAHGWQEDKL
The note with it: protein: recombinant; tags: N-terminal GST; dsDNA, one strand shown. The procedure, abridged:
as §1

A further test concerns the target T12, ETV3 (Homo sapiens, UniProt P41162-2 1-143).
T12 sequence: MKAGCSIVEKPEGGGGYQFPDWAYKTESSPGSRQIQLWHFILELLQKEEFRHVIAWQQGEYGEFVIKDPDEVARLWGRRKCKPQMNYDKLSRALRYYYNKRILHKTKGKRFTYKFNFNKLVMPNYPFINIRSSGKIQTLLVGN
The note with it: protein: recombinant; tags: N-terminal GST; dsDNA, one strand shown. The method, boiled down:
as §1

A further test concerns the target ETV6 (Homo sapiens, UniProt P41212 1-452). The note with it: protein: recombinant; tags: N-terminal GST; dsDNA, one strand shown. The procedure, abridged: as §1

Chain of ELF4 (Q99607 whole entry): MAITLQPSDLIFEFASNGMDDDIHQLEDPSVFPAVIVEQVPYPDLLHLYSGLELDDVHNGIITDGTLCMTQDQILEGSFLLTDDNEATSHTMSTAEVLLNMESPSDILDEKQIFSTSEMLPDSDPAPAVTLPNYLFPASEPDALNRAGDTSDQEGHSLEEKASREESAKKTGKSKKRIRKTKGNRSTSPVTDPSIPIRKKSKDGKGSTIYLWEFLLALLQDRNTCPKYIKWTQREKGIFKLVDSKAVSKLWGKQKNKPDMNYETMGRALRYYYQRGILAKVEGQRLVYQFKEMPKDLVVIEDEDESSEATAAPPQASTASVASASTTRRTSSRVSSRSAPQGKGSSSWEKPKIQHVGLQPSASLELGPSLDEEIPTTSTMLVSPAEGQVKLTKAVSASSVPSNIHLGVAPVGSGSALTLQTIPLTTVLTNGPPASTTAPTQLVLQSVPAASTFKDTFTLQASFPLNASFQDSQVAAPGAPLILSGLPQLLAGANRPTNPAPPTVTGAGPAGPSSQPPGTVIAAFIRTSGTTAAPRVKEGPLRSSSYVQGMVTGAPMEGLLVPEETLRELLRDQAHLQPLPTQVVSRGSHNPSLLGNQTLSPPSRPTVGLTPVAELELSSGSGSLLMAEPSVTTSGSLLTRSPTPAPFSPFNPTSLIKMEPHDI
Chain of CRX (O43186 whole entry): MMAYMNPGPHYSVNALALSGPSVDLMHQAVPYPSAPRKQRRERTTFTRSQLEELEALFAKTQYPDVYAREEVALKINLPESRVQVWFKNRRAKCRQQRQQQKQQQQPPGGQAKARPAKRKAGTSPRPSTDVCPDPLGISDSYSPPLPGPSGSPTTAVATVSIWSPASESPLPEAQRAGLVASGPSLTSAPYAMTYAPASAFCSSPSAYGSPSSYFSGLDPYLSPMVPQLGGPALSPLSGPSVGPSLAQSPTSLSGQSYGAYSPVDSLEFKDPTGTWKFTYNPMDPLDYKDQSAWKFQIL
Chain of ETV6 (P41212 whole entry): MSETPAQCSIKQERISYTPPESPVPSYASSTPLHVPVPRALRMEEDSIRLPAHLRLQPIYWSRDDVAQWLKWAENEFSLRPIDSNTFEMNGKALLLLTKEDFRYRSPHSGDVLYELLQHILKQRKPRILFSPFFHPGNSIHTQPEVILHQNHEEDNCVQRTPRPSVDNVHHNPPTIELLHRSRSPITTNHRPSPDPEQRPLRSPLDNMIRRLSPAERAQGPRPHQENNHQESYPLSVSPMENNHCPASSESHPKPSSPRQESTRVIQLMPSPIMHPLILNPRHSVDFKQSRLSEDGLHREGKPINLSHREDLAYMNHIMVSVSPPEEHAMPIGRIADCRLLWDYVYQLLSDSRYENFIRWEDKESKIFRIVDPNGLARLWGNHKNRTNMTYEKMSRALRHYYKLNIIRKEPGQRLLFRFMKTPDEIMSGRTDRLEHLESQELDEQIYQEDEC

Consider CTAATG, for which the binding signal with FEV was 1.16 fold enrichment (6-mer frequency, TF over GST control); in the test with ETV5 it was 1.25 fold enrichment (6-mer frequency, TF over GST control); in the test with HSF1, 1.31 fold enrichment (6-mer frequency, TF over GST control); with SPIC, 1.35 fold enrichment (6-mer frequency, TF over GST control); with ELF4 it was 1.36 fold enrichment (6-mer frequency, TF over GST control); with ELK4 it was 1.34 fold enrichment (6-mer frequency, TF over GST control). Besides, the binding signal was 1.12 fold enrichment (6-mer frequency, TF over GST control) with ETV2; 1.27 fold enrichment (6-mer frequency, TF over GST control) in the test with ELF3; 1.6 fold enrichment (6-mer frequency, TF over GST control) with CRX; 1.29 fold enrichment (6-mer frequency, TF over GST control) with ETV1; 1.2 fold enrichment (6-mer frequency, TF over GST control) in the test with ERF; 1.17 fold enrichment (6-mer frequency, TF over GST control) with ETV3L. Further, the binding signal was 1.25 fold enrichment (6-mer frequency, TF over GST control) in the test with ETS2; 1.11 fold enrichment (6-mer frequency, TF over GST control) with SPDEF; 1.3 fold enrichment (6-mer frequency, TF over GST control) in the test with ETV7; 1.23 fold enrichment (6-mer frequency, TF over GST control) with ELF5; 1.16 fold enrichment (6-mer frequency, TF over GST control) with ETV3; 1.3 fold enrichment (6-mer frequency, TF over GST control) with ETV6.
